# “And” between values parts separate entries of the source, which are not always exact repeats. Identical values can stand only once. The campaign covered roughly 5,500 compounds. About 2,000 (36%) were called active. Roughly 18% stayed inconclusive and do not appear here. The list shows a part of the results. Unmarked numbers belong to inactive results. Rule as the data show it: active = normalized growth mostly below about 0.91 (no sharp cut-off); inconclusive = no clear call, values can overlap the other calls; inactive = mostly above about 0.92.
# Assay: chemical genetic growth profiling, strain panel (AID 1159580);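 also: tested at 20 µM; growth read once vehicle control cultures reached saturation at 30 °C; 1 = growth at the plate median or of vehicle wells; lower values mean less growth of the strain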
# Settings: S. cerevisiae deletion strains, growth OD
compound,measurement,setting,value
c1ccc2[nH]c(-c3cscn3)nc2c1,normalized growth,"locus YAL021C, strain ccr4, hits give low values",0.964
same,normalized growth,"locus YAL026C, strain drs2, hits give low values",0.956
same,normalized growth,"locus YAL030W, strain snc1, hits give low values",1.01
same,normalized growth,"locus YBL061C, strain skt5, hits give low values",1.01
same,normalized growth,"locus YBR009C, strain hhf1, hits give low values",0.965
same,normalized growth,"locus YBR021W, strain FUR4, hits give low values",0.946
same,normalized growth,"locus YBR023C, strain chs3, hits give low values",0.993
same,normalized growth,"locus YBR171W, strain sec66, hits give low values",1
same,normalized growth,"locus YBR229C, strain ROT2, hits give low values",0.991
same,normalized growth,"locus YBR231C, strain swc5, hits give low values",0.958
same,normalized growth,"locus YBR279W, strain paf1, hits give low values",1.01
same,normalized growth,"locus YCL011C, strain gbp2, hits give low values",0.982
same,normalized growth,"locus YCL016C, strain dcc1, hits give low values",0.95
same,normalized growth,"locus YCL029C, strain bik1, hits give low values",0.945
same,normalized growth,"locus YCL061C, strain MRC1, hits give low values",0.991
same,normalized growth,"locus YCL069W, strain vba3, hits give low values",0.996
same,normalized growth,"locus YCR088W, strain abp1, hits give low values",1.01
same,normalized growth,"locus YDL005C, strain med2, hits give low values",1.02
same,normalized growth,"locus YDL035C, strain GPR1, hits give low values",0.996
same,normalized growth,"locus YDL040C, strain nat1, hits give low values",1.01
same,normalized growth,"locus YDL074C, strain BRE1, hits give low values",0.94
same,normalized growth,"locus YDL101C, strain DUN1, hits give low values",1.01
same,normalized growth,"locus YDL134C, strain PPH21, hits give low values",0.998
same,normalized growth,"locus YDL185W, strain tfp1, hits give low values",1.01
same,normalized growth,"locus YDL192W, strain arf1, hits give low values",1.01
same,normalized growth,"locus YDR069C, strain doa4, hits give low values",0.988
same,normalized growth,"locus YDR101C, strain arx1, hits give low values",0.945
same,normalized growth,"locus YDR137W, strain rgp1, hits give low values",0.91
same,normalized growth,"locus YDR159W, strain sac3, hits give low values",0.965
same,normalized growth,"locus YDR162C, strain NBP2, hits give low values",1.01
same,normalized growth,"locus YDR195W, strain ref2",1.15 [resistant] (active)
same,normalized growth,"locus YDR297W, strain sur2, hits give low values",1.03
same,normalized growth,"locus YDR318W, strain mcm21, hits give low values",0.998
same,normalized growth,"locus YDR334W, strain swr1, hits give low values",0.998
same,normalized growth,"locus YDR335W, strain msn5, hits give low values",1.02
same,normalized growth,"locus YDR388W, hits give low values",1.01
same,normalized growth,"locus YDR392W, strain spt3, hits give low values",0.867
same,normalized growth,"locus YDR502C, strain sam2, hits give low values",0.971
same,normalized growth,"locus YEL003W, strain gim4, hits give low values",0.132 (active)
same,normalized growth,"locus YEL037C, strain rad23, hits give low values",0.991
same,normalized growth,"locus YEL061C, strain CIN8 (second series), hits give low values",1
same,normalized growth,"locus YEL061C, strain CIN8, hits give low values",0.987
same,normalized growth,"locus YER015W, strain faa2, hits give low values",0.997
same,normalized growth,"locus YER016W, strain bim1, hits give low values",0.995
same,normalized growth,"locus YER110C, hits give low values",1.02
same,normalized growth,"locus YER111C, strain swi4, hits give low values",1.01
same,normalized growth,"locus YER155C, strain BEM2 (second series), hits give low values",0.833 (active)
same,normalized growth,"locus YER155C, strain BEM2, hits give low values",0.991
same,normalized growth,"locus YER167W, strain BCK2, hits give low values",0.997
same,normalized growth,"locus YFR010W, strain ubp6, hits give low values",0.986
same,normalized growth,"locus YGL078C, strain dbp3, hits give low values",1.01
same,normalized growth,"locus YGL086W, strain mad1, hits give low values",0.959
same,normalized growth,"locus YGL167C, strain pmr1, hits give low values",1.02
same,normalized growth,"locus YGL173C, strain kem1, hits give low values",1.01
same,normalized growth,"locus YGL227W, strain vid30, hits give low values",1.02
same,normalized growth,"locus YGL240W, strain doc1, hits give low values",0.957
same,normalized growth,"locus YGL248W, strain PDE1, hits give low values",0.992
same,normalized growth,"locus YGL253W, strain hxk2, hits give low values",0.998
same,normalized growth,"locus YGR135W, strain pre9, hits give low values",1.04
same,normalized growth,"locus YGR252W, strain gcn5, hits give low values",0.962
same,normalized growth,"locus YHR013C, strain ard1, hits give low values",0.922
same,normalized growth,"locus YHR027C, strain rpn1, hits give low values",1.01
same,normalized growth,"locus YHR030C, strain SLT2, hits give low values",0.992 and 0.96
same,normalized growth,"locus YHR079C, strain IRE1 (second series), hits give low values",1
same,normalized growth,"locus YHR079C, strain IRE1, hits give low values",0.963
same,normalized growth,"locus YHR094C, strain hxt1, hits give low values",1.01
same,normalized growth,"locus YHR129C, strain ARP1, hits give low values",0.993
same,normalized growth,"locus YHR142W, strain chs7, hits give low values",1
same,normalized growth,"locus YHR200W, strain rpn10, hits give low values",1
same,normalized growth,"locus YIL066C, strain RNR3, hits give low values",0.954
same,normalized growth,"locus YIL073C, strain SPO22, hits give low values",1.06
same,normalized growth,"locus YIL125W, strain kgd1, hits give low values",1
same,normalized growth,"locus YIR030C, strain dcg1, hits give low values",0.994
same,normalized growth,"locus YJL092W, strain hpr5, hits give low values",0.997
same,normalized growth,"locus YJL095W, strain BCK1 (second series), hits give low values",1.02
same,normalized growth,"locus YJL095W, strain BCK1, hits give low values",0.997 and 0.958
same,normalized growth,"locus YJL115W, strain asf1, hits give low values",1
same,normalized growth,"locus YJL129C, strain trk1, hits give low values",1.02
same,normalized growth,"locus YJL134W, strain LCB3, hits give low values",1
same,normalized growth,"locus YJL154C, strain vps35, hits give low values",1.01
same,normalized growth,"locus YJL164C, strain tpk1, hits give low values",0.966
same,normalized growth,"locus YJL166W, strain qcr8, hits give low values",1
same,normalized growth,"locus YJL168C, strain set2, hits give low values",1.01
same,normalized growth,"locus YJL187C, strain SWE1 (second series), hits give low values",0.974
same,normalized growth,"locus YJR043C, strain POL32, hits give low values",0.964
same,normalized growth,"locus YJR066W, strain TOR1, hits give low values",0.917
same,normalized growth,"locus YJR075W, strain HOC1, hits give low values",0.979
same,normalized growth,"locus YKL009W, strain mrt4, hits give low values",1.02

# From PubChem BioAssay AID1159580 (chemical genetic matrix, 2015)
